Assay results: PubChem BioAssay (NCATS)
Inconclusive results are not listed. A call without a number means that no potency is given here. The source made the active and inactive calls. Calls follow the shape of the dose curve; as a rule, active = well fitted cell-killing curve with a large enough effect; inconclusive = small, poorly fitted or top-dose-only effect; inactive = flat fitted curve, though single readings scatter.

Experiment: Quantitative highthroughput screen to assess conditional lethalithy of P12 Ichikawa cells grown in Human Plasma-Like Medium with dialyzed fetal bovine serum (HPLM+ds) (AID 1963879)
Conditions: ATP luminescence, 48 h; Potency: viability; series mostly up to 45.8 µM
Outline: (§1)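 Each medium arm—HPLM with 10% dialyzed FBS, or RPMI1640 with 5 mM glucose and 10% untreated or dialyzed FBS—was screened against an 11-point, 3-fold compound titration for 48 h at 37 °C, with CellTiter-Glo luminescence as endpoint.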
Also: nearly all actives have a fitted effect of over 35% in size.
Potency is read from the fitted curve at half-maximal effect.

With O=c1oc2c(O)c(O)cc3c(=O)oc4c(O)c(O)cc1c4c23 as the molecule, how does the Potency read?
The Potency was “inactive”.

For Cc1nnc(NS(=O)(=O)c2ccc(N)cc2)s1, which Potency is on record?
The Potency was 7.43 µM (active).

For Nc1ccn([C@@H]2CS[C@H](CO)O2)c(=O)n1, which Potency is on record?
The Potency was “inactive”.

With N#Cc1ccc(C(c2ccc(C#N)cc2)n2cncn2)cc1 as the molecule, how does the Potency read?
Its Potency is “inactive”.

For c1ccc([C@H]2CN3CCSC3=N2)cc1, which Potency is on record?
The Potency was “inactive”.

For C=CCn1c(=O)c2cnc(Nc3ccc(N4CCN(C)CC4)cc3)nc2n1-c1cccc(C(C)(C)O)n1, which Potency is on record?
Its Potency is 1.05 µM (active).

Which Potency does the source give for CC(=O)OCC(CCn1cnc2cnc(N)nc21)COC(C)=O here?
The Potency was “inactive”.

Which Potency does the source give for CC[N+](CC)(CC)CCOc1cccc(OCC[N+](CC)(CC)CC)c1OCC[N+](CC)(CC)CC here?
The Potency was “inactive”.

For C#CCN[C@@H]1CCc2ccccc21, which Potency is on record?
The Potency was “inactive”.

Which Potency does the source give for O=C1CSC(=O)N1C(CCc1ccncc1)COc1ccc(-c2cccc([N+](=O)[O-])c2)cc1 (configuration not stated) here?
The Potency was “inactive”.

With C1COC(NC(C2CC2)C2CC2)=N1 as the molecule, how does the Potency read?
Its Potency is “inactive”.

For CCCCOc1c(C(=O)c2c(F)cc(C)cc2F)cnc2n[nH]cc12, which Potency is on record?
The Potency was “inactive”.

With Cc1nc2n(c(=O)c1CCN1CCC(c3noc4cc(F)ccc34)CC1)CCCC2 as the molecule, how does the Potency read?
Its Potency is “inactive”.

For CNC1CCCN(c2c(F)cc3c(=O)c(C(=O)O)cn(C4CC4)c3c2OC)C1 (configuration not stated), which Potency is on record?
Its Potency is “inactive”.

For Clc1ccc(C2(c3ccc(-c4cn[nH]c4)cc3)CCNCC2)cc1, which Potency is on record?
Its Potency is 5.26 µM (active).

For CC(=O)N(O)CCCCCNC(=O)CCC(=O)N(O)CCCCCNC(=O)CCC(=O)N(O)CCCCCN, which Potency is on record?
The Potency was 0.0047 µM (active).

Which Potency does the source give for Nc1cc(C(Cl)=C(Cl)Cl)c(S(N)(=O)=O)cc1S(N)(=O)=O here?
The Potency was 1.18 µM (active).

Which Potency does the source give for Cc1cnc(Nc2ccc(N3CCN(C)CC3)cc2)nc1Nc1cccc(S(=O)(=O)NC(C)(C)C)c1 here?
The Potency was 11.8 µM (active).

With CCOC(=O)c1ncn2c1CN(C)C(=O)c1cc(F)ccc1-2 as the molecule, how does the Potency read?
Its Potency is 3.72 µM (active).

For CCCn1c(=O)c2[nH]c(-c3cnn(Cc4cccc(C(F)(F)F)c4)c3)nc2n(CC)c1=O, which Potency is on record?
The Potency was “inactive”.

Experiment: Quantitative highthroughput screen to assess conditional lethalithy of P12 Ichikawa cells grown in RPMI1640 with dialyzed fetal bovine serum (RPMI+ds) (AID 1963880)
Conditions: ATP luminescence, 48 h; Potency: P12-Ichikawa viability; series mostly up to 45.8 µM
Outline: as §1

Which Potency does the source give for O=c1oc2c(O)c(O)cc3c(=O)oc4c(O)c(O)cc1c4c23 here?
The Potency was “inactive”.

For Cc1nnc(NS(=O)(=O)c2ccc(N)cc2)s1, which Potency is on record?
Its Potency is 13.2 µM (active).

For NC1=N[C@H]2[C@H](CS[C@H]2CCCCC(=O)O)N1, which Potency is on record?
Its Potency is “inactive”.

Which Potency does the source give for Nc1ccn([C@@H]2CS[C@H](CO)O2)c(=O)n1 here?
The Potency was “inactive”.

For N#Cc1ccc(C(c2ccc(C#N)cc2)n2cncn2)cc1, which Potency is on record?
The Potency was “inactive”.

For CC(C)Cn1cnc2c(N)nc3ccccc3c21, which Potency is on record?
The Potency was “inactive”.

With c1ccc([C@H]2CN3CCSC3=N2)cc1 as the molecule, how does the Potency read?
Its Potency is “inactive”.

Which Potency does the source give for C=CCn1c(=O)c2cnc(Nc3ccc(N4CCN(C)CC4)cc3)nc2n1-c1cccc(C(C)(C)O)n1 here?
Its Potency is 1.87 µM (active).

Which Potency does the source give for CC(=O)OCC(CCn1cnc2cnc(N)nc21)COC(C)=O here?
The Potency was “inactive”.

For OC[C@H]1O[C@@H](OCCc2ccc(O)cc2)[C@H](O)[C@@H](O)[C@H]1O, which Potency is on record?
The Potency was “inactive”.

For CC(=O)c1cnc2ccc(-c3cc(Cl)c(O)c(Cl)c3)nc2c1NC1CCC(CN(C)C)CC1 (configuration not stated), which Potency is on record?
Its Potency is 0.132 µM (active).

With Cn1cnc([N+](=O)[O-])c1Sc1ncnc2nc[nH]c12 as the molecule, how does the Potency read?
Its Potency is 5.9 µM (active).

With C=CC(=O)Nc1cc2c(Nc3ccc(F)c(Cl)c3)ncnc2cc1OCCCN1CCOCC1 as the molecule, how does the Potency read?
The Potency was “inactive”.

Which Potency does the source give for CC[N+](CC)(CC)CCOc1cccc(OCC[N+](CC)(CC)CC)c1OCC[N+](CC)(CC)CC here?
Its Potency is “inactive”.

Which Potency does the source give for C#CCN[C@@H]1CCc2ccccc21 here?
Its Potency is “inactive”.

Which Potency does the source give for Fc1cc(-c2cccc3ncc(-c4cnn(C5CCNCC5)c4)nc23)cc(F)c1CN1CCOCC1 here?
The Potency was 16.6 µM (active).

Which Potency does the source give for O=C1CSC(=O)N1C(CCc1ccncc1)COc1ccc(-c2cccc([N+](=O)[O-])c2)cc1 (configuration not stated) here?
The Potency was “inactive”.

For CCCCOc1c(C(=O)c2c(F)cc(C)cc2F)cnc2n[nH]cc12, which Potency is on record?
Its Potency is “inactive”.

For CC(C)CC(=O)Nc1n[nH]c2c1CN(C(=O)C1CCN(C)CC1)C2(C)C, which Potency is on record?
The Potency was 4.69 µM (active).

With Cc1nc2n(c(=O)c1CCN1CCC(c3noc4cc(F)ccc34)CC1)CCCC2 as the molecule, how does the Potency read?
Its Potency is “inactive”.

Which Potency does the source give for CNC1CCCN(c2c(F)cc3c(=O)c(C(=O)O)cn(C4CC4)c3c2OC)C1 (configuration not stated) here?
Its Potency is “inactive”.

For Cc1cnc(CNC(=O)c2c(=O)c3ccc(N4CCCN(C)CC4)nc3n3c2sc2ccccc23)cn1, which Potency is on record?
The Potency was 10.2 µM (active).

For Nc1cc(C(Cl)=C(Cl)Cl)c(S(N)(=O)=O)cc1S(N)(=O)=O, which Potency is on record?
Its Potency is 5.26 µM (active).

For Cc1cnc(Nc2ccc(N3CCN(C)CC3)cc2)nc1Nc1cccc(S(=O)(=O)NC(C)(C)C)c1, which Potency is on record?
The Potency was 16.6 µM (active).

For N=c1nc(N2CCCCC2)cc(N)n1O, which Potency is on record?
The Potency was “inactive”.

With CCCn1c(=O)c2[nH]c(-c3cnn(Cc4cccc(C(F)(F)F)c4)c3)nc2n(CC)c1=O as the molecule, how does the Potency read?
The Potency was 4.18 µM (active).

Experiment: Quantitative highthroughput screen to assess conditional lethalithy of P12 Ichikawa cells grown in RPMI1640 with untreated serum (RPMI+s) (AID 1963881)
Conditions: ATP luminescence, 48 h; Potency: viability; series mostly up to 45.8 µM
Outline: as §1

With O=c1oc2c(O)c(O)cc3c(=O)oc4c(O)c(O)cc1c4c23 as the molecule, how does the Potency read?
The Potency was “inactive”.

Which Potency does the source give for Cc1nnc(NS(=O)(=O)c2ccc(N)cc2)s1 here?
The Potency was 8.33 µM (active).

With NC1=N[C@H]2[C@H](CS[C@H]2CCCCC(=O)O)N1 as the molecule, how does the Potency read?
Its Potency is “inactive”.

Which Potency does the source give for Nc1ccn([C@@H]2CS[C@H](CO)O2)c(=O)n1 here?
The Potency was “inactive”.

For N#Cc1ccc(C(c2ccc(C#N)cc2)n2cncn2)cc1, which Potency is on record?
Its Potency is “inactive”.

Which Potency does the source give for CC(C)Cn1cnc2c(N)nc3ccccc3c21 here?
The Potency was “inactive”.

For C=CCn1c(=O)c2cnc(Nc3ccc(N4CCN(C)CC4)cc3)nc2n1-c1cccc(C(C)(C)O)n1, which Potency is on record?
Its Potency is 2.64 µM (active).

With CC(=O)OCC(CCn1cnc2cnc(N)nc21)COC(C)=O as the molecule, how does the Potency read?
Its Potency is “inactive”.

For OC[C@H]1O[C@@H](OCCc2ccc(O)cc2)[C@H](O)[C@@H](O)[C@H]1O, which Potency is on record?
Its Potency is “inactive”.

With CC(=O)c1cnc2ccc(-c3cc(Cl)c(O)c(Cl)c3)nc2c1NC1CCC(CN(C)C)CC1 (configuration not stated) as the molecule, how does the Potency read?
Its Potency is 0.148 µM (active).

Which Potency does the source give for C[C@@H](c1ncncc1F)[C@](O)(Cn1cncn1)c1ccc(F)cc1F here?
The Potency was “inactive”.

With C=CC(=O)Nc1cc2c(Nc3ccc(F)c(Cl)c3)ncnc2cc1OCCCN1CCOCC1 as the molecule, how does the Potency read?
Its Potency is 5.26 µM (active).

With CC[N+](CC)(CC)CCOc1cccc(OCC[N+](CC)(CC)CC)c1OCC[N+](CC)(CC)CC as the molecule, how does the Potency read?
Its Potency is “inactive”.

Which Potency does the source give for C#CCN[C@@H]1CCc2ccccc21 here?
The Potency was “inactive”.

For O=C1CSC(=O)N1C(CCc1ccncc1)COc1ccc(-c2cccc([N+](=O)[O-])c2)cc1 (configuration not stated), which Potency is on record?
Its Potency is “inactive”.

Which Potency does the source give for C1COC(NC(C2CC2)C2CC2)=N1 here?
The Potency was “inactive”.

With CCCCOc1c(C(=O)c2c(F)cc(C)cc2F)cnc2n[nH]cc12 as the molecule, how does the Potency read?
Its Potency is “inactive”.

With CC(C)CC(=O)Nc1n[nH]c2c1CN(C(=O)C1CCN(C)CC1)C2(C)C as the molecule, how does the Potency read?
Its Potency is 4.18 µM (active).

Which Potency does the source give for Cc1nc2n(c(=O)c1CCN1CCC(c3noc4cc(F)ccc34)CC1)CCCC2 here?
Its Potency is “inactive”.

With CCn1cc(C(=O)O)c(=O)c2cc(F)c(N3CCNCC3)cc21 as the molecule, how does the Potency read?
Its Potency is 3.32 µM (active).

For CNC1CCCN(c2c(F)cc3c(=O)c(C(=O)O)cn(C4CC4)c3c2OC)C1 (configuration not stated), which Potency is on record?
The Potency was “inactive”.

Which Potency does the source give for CC(=O)N(O)CCCCCNC(=O)CCC(=O)N(O)CCCCCNC(=O)CCC(=O)N(O)CCCCCN here?
The Potency was 0.0588 µM (active).

With Nc1cc(C(Cl)=C(Cl)Cl)c(S(N)(=O)=O)cc1S(N)(=O)=O as the molecule, how does the Potency read?
Its Potency is 7.43 µM (active).

For Cc1cnc(Nc2ccc(N3CCN(C)CC3)cc2)nc1Nc1cccc(S(=O)(=O)NC(C)(C)C)c1, which Potency is on record?
Its Potency is 7.43 µM (active).

With N=c1nc(N2CCCCC2)cc(N)n1O as the molecule, how does the Potency read?
The Potency was “inactive”.

With CCCn1c(=O)c2[nH]c(-c3cnn(Cc4cccc(C(F)(F)F)c4)c3)nc2n(CC)c1=O as the molecule, how does the Potency read?
The Potency was 0.418 µM (active).
